PubChem BioAssay AID934 (National Center for Advancing Translational Sciences (NCATS), 2007)
Results filed as inconclusive are left out. Unmarked numbers belong to inactive results. The source made the active and inactive calls. Calls come from the whole dose curve; as a rule, active = well fitted activation curve with a large enough effect; inconclusive = small, poorly fitted or top-dose-only effect; inactive = flat fitted curve, though single readings scatter.

assay: Parental Cell Counter Screen for Stat Signaling Pathway Assay; conditions: ME-180 (cervical carcinoma) parental cells, blue fluorescence artefact counter-screen; series mostly up to 38.3 µM; activity (fluorescence increase): at the top concentration
From the text: NIH Molecular Libraries Screening Centers Network [MLSCN] NIH Chemical Genomics Center [NCGC] MLSCN Grant: None NCGC Assay Overview: This assay is a counter screen for the Stat signaling pathway assay (PubChem AID 446). The Stat assay is cell-based and measures Interleukin 6 (IL-6) mediated modulation of a beta-lactamase reporter gene controlled by a STAT inducible element (SIE-bla cells, Invitrogen). IL-6 is a cytokine that signals via the JAK/STAT pathway and is implicated in cancer and inflammation. […] Compounds active in the parental ME-180 cells are likely fluorescent.
NCGC Assay Protocol Summary: Cells were trypsinized, washed in assay medium (AM, OPTI MEM with 0.5% fetal bovine serum, 0.1 mM nonessential amino acids, 1 mM sodium pyruvate, 10mM HEPES pH 7.3, 100U/ml penicillin, and 100 ug/ml streptomycin) and suspended at […] in AM. Approximately 2500 cells in 5 uL/well was dispensed into 1536-well plates and the cells were incubated overnight at 37 C. 23 nL of compound were delivered by a pin tool and 1 uL of IL-6 (40 pM final concentration in AM) was added. After plates were incubated at 37 C for 5 hrs, 1uL of detector mix (LiveBLAzerTM, Invitrogen) was added, the plates incubated at room temperature for 2.5 hrs, and fluorescence intensity at 460 and 530 nm emissions was measured at 405 nm excitation by an Envision (Perkin Elmer).

Compound | Potency | activity (fluorescence increase) [%]
Cc1c2ccncc2c(C)c2c1[nH]c1ccccc12 | 15.8 µM (active) | –
COc1ccc2c3c([nH]c2c1)C(C)=NCC3 | 12.6 µM (active) | –
COC1=C(C)C(=O)c2c(c(COC(N)=O)c3n2C[C@@H]2[C@@H]3N2C)C1=O (stereo not given in full) | 12.6 µM (active) | –
CN(N=O)c1ccc(O)c(O)c1 | – | 11.3
c1ccc2c(c1)[I+]c1ccccc1-2 | – | 26.2
O=c1ccc2cc(O[C@H]3O[C@@H](CO)[C@@H](O)[C@@H](O)[C@@H]3O)c(O)cc2o1 | 15.8 µM (active) | –
COC(=O)C(O)(c1ccc(NC(=O)c2ccco2)c(OC)c1)C(F)(F)F (stereo not given) | 0.0063 µM (active) | –
CCn1cnc2c(Nc3cccc(Cl)c3)nc(N[C@@H]3CCCC[C@H]3N)nc21 | – | 13.2
CC[C@]1(O)C(=O)OCc2c1cc1n(c2=O)Cc2cc3ccccc3nc2-1 | – | 9.35
COc1cccc2c1C(=O)c1c(O)c3c(c(O)c1C2=O)C[C@](O)(/C(C)=N\O)C[C@@H]3O[C@H]1C[C@H](N)[C@@H](O)[C@H](C)O1 | – | 4.72
